Compounds without any hit were thinned out: in the full panel of roughly 83,000, 20% have a hit.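 Percent growth is the endpoint: 0 to 100 indicates growth inhibition (40 means 60% inhibition), 0 means no net growth, and negative values indicate cell death.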 Values without a mark were called inactive. Calls of active or inactive are those of the source. The calls were made as follows: active = growth percent below 10; inactive = the rest.
tested on: MCF7 breast; assay: NCI-60 one-dose screen, 48 h (100 = growth as untreated, 0 = no growth, -100 = all killed); settings: 10 µM unless noted

SMILES	growth
CC(C)C[C@H](NC(=O)/C=C/Cn1ccc2ccccc2c1=O)B(O)O	26.5%
C[C@]12CCC(=O)C=C1CC[C@H]1[C@@H]3C[C@@H](O)[C@](O)(C(=O)CO)[C@@]3(C)C[C@H](O)[C@@]12F	86.1%
CNNc1ncnc2c1cnn2-c1ccc(S(N)(=O)=O)cc1	104%
O=C(C(=O)c1cc(Br)ccc1O)c1cc(Br)ccc1O	36.5%
COc1ccc(/C=C2\CCc3ccccc3C2=O)cc1	85.7%
CC(C)N(Cc1ccccc1)c1c(S)ssc1=S	3.04% (active)
O=C1C=CC(=O)N1c1ccccn1	100%
COc1cccc(/C=N\NC(=O)c2ccncc2)c1O	26.5%
CN[C@@H]1C(OC2[C@H](O[C@H]3[C@H](O)[C@@H](O)[C@H](N=C(N)N)[C@@H](O)[C@@H]3N=C(N)N)OC(C)[C@]2(O)CO)OC(CO)C(O)C1O (stereo not given in full)	111%
CC(C)Sc1nc(-c2ccc(Br)cc2)c(C#N)c(N2CCCCC2)n1	93.1%
O=CN1N=C(c2ccc(Nc3ccnc4cc(Cl)ccc34)cc2)CC1c1ccc(Cl)cc1 (stereo not given)	18.4%
O=C(O)c1ccc2cccnc2c1O	10.8%
O=C(Nc1ccc2c(c1)C(=O)c1ccccc1-2)c1ccccc1	48%
Nc1ccccc1C#Cc1ccccc1C#Cc1ccc(OCCCCCCOc2ccc(C#Cc3ccccc3C#Cc3ccccc3N)cc2)cc1	74.7%
O=C(CC(C(=O)c1ccccc1)N1CCN(Cc2ccccc2)CC1)c1ccccc1 (stereo not given)	52.1%
Cc1ccc(S(=O)(=O)N2CCN(C(=O)CSc3nc4ccc(C)cc4[nH]3)CC2)cc1	98.3%
CCCCc1ccc(C(N)=O)nc1	86.9%
CC(=O)O[C@H]1CC[C@@]2(C)C(=CC[C@@H]3[C@@H]2CC[C@]2(C)C(c4cccnc4)=CC[C@@H]32)C1	46%
COc1cnc2c(c1)C(=O)c1c-2n(CCCN2CCOCC2)c(=O)c2cc(F)ccc12	1.93% (active)
O=Cc1ccccc1C(=O)O	93.7%

SMILES	growth
O=C(NCCNC(=O)Oc1cccc2ccccc12)Oc1cccc2ccccc12	84.4%
COc1ccc2cc(C3=CC(=O)CCC3)ccc2c1	110%
COc1ccc(NS(=O)(=O)N2CCCCC2)cc1	108%
[N-]=[N+]=NCc1ncc(-c2ccc(C(F)(F)F)cc2)c(NC2CCCCCC2)n1	66.2% [50 µM]
O=C(CNC(=O)c1cccc2ccccc12)Nc1ccccc1Cc1ccccc1	23.5% [5 µM]
COc1ccc2c(c1)[n+](=O)c(/C=C/C(=O)c1cc(OC)c(OC)c(OC)c1)c(C)n2[O-]	18.1%
O=C1NCCc2c1noc2-c1ccccc1	92.9%
Cc1sc2nc(N3CCCCC3)[nH]c(=O)c2c1C	96.1%
CS(=O)(=O)N1CCN(Cc2cc3nc(-c4cccc5[nH]ncc45)nc(N4CCOCC4)c3s2)CC1 (tested in a mixture with another compound)	6.96% (active)
C=CCN(/C=C/CN(CC=C)CC=C)CC=C	97%
O=C(O)C1CCN(S(=O)(=O)c2ccc(-c3ccccc3)cc2)CC1	101%
Cc1ccc(NC(=O)c2sc3nc4c(cc3c2N)C(=O)CCC4)cc1	67.7%
Oc1c(Cl)cc(Oc2cc(Cl)c(O)c(CN3CCOCC3)c2)cc1CN1CCOCC1	94.4%
COC(=O)[C@H](CCCCNC(=O)OCc1ccccc1)NC(=O)[C@@H](NC(=O)Nc1cc(C(F)(F)F)cc(C(F)(F)F)c1)C(C)C	-18.2% [100 µM] (active)
CCSc1nc(Nc2ccc(S(=O)(=O)Nc3ccon3)cc2)c(C#N)c(-c2cccc(Br)c2)n1	79.2%
CCCCN1c2nc3ccccc3cc2Sc2cc3ccccc3nc21	7.26% (active)
COc1cc(/C=C\C(C)=N\Nc2ccccc2)ccc1O	82.4%
O=c1[nH]c(SCc2ccccc2)nc2nc(Nc3ccc(NC(=S)Nc4ccccc4)cc3)nc(-c3ccc(O)cc3O)c12	99.2%
O=C(Oc1ccccc1)C(Br)C(Br)c1ccccc1 (stereo not given)	49.5%
O=c1oc2c(cc1-c1ccc([N+](=O)[O-])cc1)C(O)Oc1ccccc1-2 (stereo not given)	90.8%

tested on: HCT-116 colon; assay: as above; settings: 10 µM unless noted

SMILES	growth
CC(C)C[C@H](NC(=O)/C=C/Cn1ccc2ccccc2c1=O)B(O)O	16.2%
C[C@]12CCC(=O)C=C1CC[C@H]1[C@@H]3C[C@@H](O)[C@](O)(C(=O)CO)[C@@]3(C)C[C@H](O)[C@@]12F	90.6%
CNNc1ncnc2c1cnn2-c1ccc(S(N)(=O)=O)cc1	100%
O=C(C(=O)c1cc(Br)ccc1O)c1cc(Br)ccc1O	40.3%
COc1ccc(/C=C2\CCc3ccccc3C2=O)cc1	94.3%
CC(C)N(Cc1ccccc1)c1c(S)ssc1=S	5.93% (active)
O=C1C=CC(=O)N1c1ccccn1	96.8%
COc1cccc(/C=N\NC(=O)c2ccncc2)c1O	11.6%
CN[C@@H]1C(OC2[C@H](O[C@H]3[C@H](O)[C@@H](O)[C@H](N=C(N)N)[C@@H](O)[C@@H]3N=C(N)N)OC(C)[C@]2(O)CO)OC(CO)C(O)C1O (stereo not given in full)	105%
CC(C)Sc1nc(-c2ccc(Br)cc2)c(C#N)c(N2CCCCC2)n1	100%
O=CN1N=C(c2ccc(Nc3ccnc4cc(Cl)ccc34)cc2)CC1c1ccc(Cl)cc1 (stereo not given)	11.7%
O=C(O)c1ccc2cccnc2c1O	2.32% (active)
O=C(Nc1ccc2c(c1)C(=O)c1ccccc1-2)c1ccccc1	-20.7% (active)
Nc1ccccc1C#Cc1ccccc1C#Cc1ccc(OCCCCCCOc2ccc(C#Cc3ccccc3C#Cc3ccccc3N)cc2)cc1	110%
O=C(CC(C(=O)c1ccccc1)N1CCN(Cc2ccccc2)CC1)c1ccccc1 (stereo not given)	22.8%
Cc1ccc(S(=O)(=O)N2CCN(C(=O)CSc3nc4ccc(C)cc4[nH]3)CC2)cc1	103%
CCCCc1ccc(C(N)=O)nc1	99.4%
CC(=O)O[C@H]1CC[C@@]2(C)C(=CC[C@@H]3[C@@H]2CC[C@]2(C)C(c4cccnc4)=CC[C@@H]32)C1	54.1%
COc1cnc2c(c1)C(=O)c1c-2n(CCCN2CCOCC2)c(=O)c2cc(F)ccc12	-77.1% (active)
O=Cc1ccccc1C(=O)O	99.6%

SMILES	growth
O=C(NCCNC(=O)Oc1cccc2ccccc12)Oc1cccc2ccccc12	99.7%
COc1ccc2cc(C3=CC(=O)CCC3)ccc2c1	92.5%
COc1ccc(NS(=O)(=O)N2CCCCC2)cc1	103%
[N-]=[N+]=NCc1ncc(-c2ccc(C(F)(F)F)cc2)c(NC2CCCCCC2)n1	40.5% [50 µM]
O=C(CNC(=O)c1cccc2ccccc12)Nc1ccccc1Cc1ccccc1	14.6% [5 µM]
COc1ccc2c(c1)[n+](=O)c(/C=C/C(=O)c1cc(OC)c(OC)c(OC)c1)c(C)n2[O-]	17.9%
O=C1NCCc2c1noc2-c1ccccc1	88.3%
Cc1sc2nc(N3CCCCC3)[nH]c(=O)c2c1C	93.2%
CS(=O)(=O)N1CCN(Cc2cc3nc(-c4cccc5[nH]ncc45)nc(N4CCOCC4)c3s2)CC1 (tested in a mixture with another compound)	23.8%
C=CCN(/C=C/CN(CC=C)CC=C)CC=C	102%
O=C(O)C1CCN(S(=O)(=O)c2ccc(-c3ccccc3)cc2)CC1	112%
Cc1ccc(NC(=O)c2sc3nc4c(cc3c2N)C(=O)CCC4)cc1	91.7%
Oc1c(Cl)cc(Oc2cc(Cl)c(O)c(CN3CCOCC3)c2)cc1CN1CCOCC1	87%
COC(=O)[C@H](CCCCNC(=O)OCc1ccccc1)NC(=O)[C@@H](NC(=O)Nc1cc(C(F)(F)F)cc(C(F)(F)F)c1)C(C)C	-86.6% [100 µM] (active)
CCSc1nc(Nc2ccc(S(=O)(=O)Nc3ccon3)cc2)c(C#N)c(-c2cccc(Br)c2)n1	85%
CCCCN1c2nc3ccccc3cc2Sc2cc3ccccc3nc21	95.1%
COc1cc(/C=C\C(C)=N\Nc2ccccc2)ccc1O	91.4%
O=c1[nH]c(SCc2ccccc2)nc2nc(Nc3ccc(NC(=S)Nc4ccccc4)cc3)nc(-c3ccc(O)cc3O)c12	102%
O=C(Oc1ccccc1)C(Br)C(Br)c1ccccc1 (stereo not given)	61.2%
O=c1oc2c(cc1-c1ccc([N+](=O)[O-])cc1)C(O)Oc1ccccc1-2 (stereo not given)	94.8%
